From PubChem BioAssay AID1159580 (chemical genetic matrix, 2015)
Several values for one entry are separate records, joined by “and”; a condition that tells them apart may be missing. Equal values may be shown once. The campaign covered roughly 5,500 compounds. About 2,000 (36%) were called active. Another 18% or so got no clear call; they are omitted. Rule as the data show it: active = normalized growth mostly below about 0.91 (no sharp cut-off); inconclusive = no clear call, values can overlap the other calls; inactive = mostly above about 0.92. The list shows a part of the results.

Assay: chemical genetic growth profiling, strain panel (AID 1159580);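 also: tested at 20 µM; growth read once vehicle control cultures reached saturation at 30 °C; 1 = growth at the plate median or of vehicle wells; lower values mean less growth of the strain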
Settings: S. cerevisiae deletion strains, growth OD

Measured: normalized growth

CCOc1nc2cccc(C(=O)OC(C)OC(=O)OC3CCCCC3)c2n1Cc1ccc(-c2ccccc2-c2nn[nH]n2)cc1 (configuration not stated)
inactive: locus YAL013W, strain DEP1, hits give low values 1 | locus YAL021C, strain ccr4, hits give low values 1 | locus YAL026C, strain drs2, hits give low values 1.03 | locus YAL030W, strain snc1, hits give low values 1.02 | locus YBL061C, strain skt5, hits give low values 1.01 | locus YBR009C, strain hhf1, hits give low values 0.998 | locus YBR021W, strain FUR4, hits give low values 1.03 | locus YBR023C, strain chs3, hits give low values 1.03 | locus YBR171W, strain sec66, hits give low values 1.05 | locus YBR229C, strain ROT2, hits give low values 0.996 | locus YBR231C, strain swc5, hits give low values 1.01 | locus YBR279W, strain paf1, hits give low values 1.02 | locus YCL011C, strain gbp2, hits give low values 1.02 | locus YCL016C, strain dcc1, hits give low values 1.01 | locus YCL029C, strain bik1, hits give low values 1.01 | locus YCL061C, strain MRC1, hits give low values 1.02 | locus YCL069W, strain vba3, hits give low values 1.05 | locus YCR088W, strain abp1, hits give low values 1.03 | locus YDL005C, strain med2, hits give low values 1.03 | locus YDL035C, strain GPR1, hits give low values 0.977 | locus YDL040C, strain nat1, hits give low values 1.02 | locus YDL074C, strain BRE1, hits give low values 0.96 | locus YDL101C, strain DUN1, hits give low values 0.998 | locus YDL134C, strain PPH21, hits give low values 1.01 | locus YDL185W, strain tfp1, hits give low values 0.999 | locus YDL192W, strain arf1, hits give low values 1 | locus YDR001C, strain nth1, hits give low values 1.03 | locus YDR069C, strain doa4, hits give low values 1.04 | locus YDR101C, strain arx1, hits give low values 1 | locus YDR150W, strain NUM1, hits give low values 1.01 | locus YDR159W, strain sac3, hits give low values 1 | locus YDR162C, strain NBP2, hits give low values 0.983 | locus YDR195W, strain ref2 0.994 | locus YDR297W, strain sur2, hits give low values 0.994 | locus YDR318W, strain mcm21, hits give low values 0.995 | locus YDR334W, strain swr1, hits give low values 1.03 | locus YDR335W, strain msn5, hits give low values 1.03 | locus YDR388W, hits give low values 1 | locus YDR392W, strain spt3, hits give low values 0.996 | locus YDR502C, strain sam2, hits give low values 0.997 | locus YEL003W, strain gim4, hits give low values 1.03 | locus YEL037C, strain rad23, hits give low values 1.02 | locus YEL061C, strain CIN8 (second series), hits give low values 1.02 | locus YEL061C, strain CIN8, hits give low values 1 | locus YER015W, strain faa2, hits give low values 1.02 | locus YER016W, strain bim1, hits give low values 1.02 | locus YER110C, hits give low values 0.997 | locus YER111C, strain swi4, hits give low values 1.04 | locus YER155C, strain BEM2 (second series), hits give low values 1.07 | locus YER155C, strain BEM2, hits give low values 1.01 | locus YER167W, strain BCK2, hits give low values 0.986 | locus YFR010W, strain ubp6, hits give low values 1.04 | locus YGL078C, strain dbp3, hits give low values 1.01 | locus YGL086W, strain mad1, hits give low values 0.997 | locus YGL167C, strain pmr1, hits give low values 1.03 | locus YGL173C, strain kem1, hits give low values 1.03 | locus YGL227W, strain vid30, hits give low values 1.02 | locus YGL240W, strain doc1, hits give low values 1.02 | locus YGL248W, strain PDE1, hits give low values 1.01 | locus YGL253W, strain hxk2, hits give low values 1.04 | locus YGR078C, strain PAC10, hits give low values 0.988 | locus YGR135W, strain pre9, hits give low values 1 | locus YGR229C, strain SMI1, hits give low values 0.851 | locus YGR252W, strain gcn5, hits give low values 0.972 | locus YHR013C, strain ard1, hits give low values 1.03 | locus YHR027C, strain rpn1, hits give low values 1.01 | locus YHR030C, strain SLT2, hits give low values 0.996 and 0.96 | locus YHR079C, strain IRE1 (second series), hits give low values 0.996 | locus YHR079C, strain IRE1, hits give low values 0.957 | locus YHR094C, strain hxt1, hits give low values 0.995 | locus YHR129C, strain ARP1, hits give low values 1.01 | locus YHR142W, strain chs7, hits give low values 1.04 | locus YHR200W, strain rpn10, hits give low values 0.998 | locus YIL066C, strain RNR3, hits give low values 1.01 | locus YIL073C, strain SPO22, hits give low values 1.07 | locus YIL125W, strain kgd1, hits give low values 0.989 | locus YIR030C, strain dcg1, hits give low values 0.996 | locus YJL092W, strain hpr5, hits give low values 1.03 | locus YJL095W, strain BCK1 (second series), hits give low values 1.01 | locus YJL095W, strain BCK1, hits give low values 0.8 and 1.01 | locus YJL115W, strain asf1, hits give low values 1.04 | locus YJL129C, strain trk1, hits give low values 1.04 | locus YJL134W, strain LCB3, hits give low values 1.01 | locus YJL154C, strain vps35, hits give low values 1.03 | locus YJL164C, strain tpk1, hits give low values 1.01 | locus YJL166W, strain qcr8, hits give low values 1.01 | locus YJL168C, strain set2, hits give low values 0.994 | locus YJL187C, strain SWE1 (second series), hits give low values 0.997 | locus YJL187C, strain SWE1, hits give low values 1.01 | locus YJR043C, strain POL32, hits give low values 0.996 | locus YJR066W, strain TOR1, hits give low values 0.93
active: locus YDR137W, strain rgp1, hits give low values 0.824
